An excerpt weighted towards active compounds, which were near 2.9% of everything screened.
Mcl1 Bid PPI = disrupts binding of human Mcl-1 to Bid peptide; AID 1021; inhibition, % at 21.7 µM; Q07820; TR-FRET Mcl-1/Bid-Dy647 peptide binding, 1536-well; 220,000 compounds, 0.97% hits;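 active = compounds that cut the binding signal by more than half at the single screening dose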;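 also: His-tagged Mcl-1 with europium anti-His antibody binding Bid BH3 peptide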
Bim-Mcl-1 = human Bim-Mcl-1 interaction inhibition. AID 1009. inhibition, % at 10 µM. Bead-based flow cytometry, Bim peptide-Mcl-1 binding. Q07820. 190,000 compounds, 0.1% hits; in the data active = inhibition above about 40%
Mcl1-Noxa inh = disrupts binding of human Mcl-1 to Noxa peptide; inhibition, % at 21.7 µM; 220,000 compounds, 1.5% hits; TR-FRET Mcl-1/Noxa peptide binding, 2 h;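 active = compounds that cut the protein-peptide binding signal by more than 50% relative to plate controls in a single-dose test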;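 also: His-tagged Mcl-1 with rhodamine Noxa BH3 peptide and terbium anti-His antibody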
Pf gamet viab = P. falciparum stage V gametocyte viability inhibition; AID 743093; 150,000 compounds, 0.065% hits; inhibition, % at 10.9 µM; P. falciparum stage V gametocytes, ATP luminescence, 24 h;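 active = inhibition above the mean plus 3 SD of compounds within the control limits, set per campaign, cut at about 38% in these data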
Hck Nef HTS = blocks Nef-activated human Hck kinase. 220,000 compounds, 0.68% hits. P08631. Recombinant Hck-YEEI plus Nef, Z-Lyte FRET kinase assay. inhibition, % at 20 µM;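 active = Hck-Nef kinase inhibition above about 50%, limit read from the data; inactive = inhibition below that limit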
14-3-3 Bad PPI = disrupts binding of bovine 14-3-3 zeta to phospho-Bad peptide | inhibition, % at 21.7 µM | AID 781 | P63103 | TR-FRET 14-3-3zeta/Dy647-pBad peptide displacement, 1 h | 220,000 compounds, 0.71% hits;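 active = inhibition above about 70%, limit read from the data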
Target sequence (P63103 whole entry, looked up): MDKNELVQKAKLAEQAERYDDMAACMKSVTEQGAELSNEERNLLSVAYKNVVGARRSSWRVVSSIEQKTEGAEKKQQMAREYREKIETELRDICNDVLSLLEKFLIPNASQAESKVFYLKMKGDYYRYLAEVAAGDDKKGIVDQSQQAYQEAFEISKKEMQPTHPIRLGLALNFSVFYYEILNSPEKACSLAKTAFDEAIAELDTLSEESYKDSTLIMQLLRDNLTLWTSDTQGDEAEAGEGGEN
Numbers stand for hits; i = inactive; nt = not tested or not shown.

SMILES	Mcl1 Bid PPI	Bim-Mcl-1	Mcl1-Noxa inh	Pf gamet viab	Hck Nef HTS	14-3-3 Bad PPI
CS(=O)(=O)N(CC(=O)Nc1ccc(F)cc1F)C1CCCCC1	nt	nt	nt	i	nt	nt
CCCC(=O)Nc1ccc(NC(=O)C23CC4CC(CC(C4)C2)C3)cn1	i	i	i	nt	i	i
Cc1ccc(Cl)cc1N1CCN(C(=O)C2CCC(=O)N2C(C)C)CC1 (centres undefined)	i	i	i	nt	i	i
Oc1c(Cl)cc(Cl)cc1CNn1cnnc1	i	i	i	i	i	i
COC(=O)c1ccccc1NC(=O)COC(=O)/C=C/c1ccco1	94.6	i	i	i	i	i
Cc1ccc2c(CC(=O)OCc3csc(C)n3)coc2c1	i	i	i	nt	i	i
O=C(Nc1nc2ccc([N+](=O)[O-])cc2s1)c1c(F)cccc1F	i	i	i	i	i	i
CSc1cccc(NC(=O)CSc2ccc(C)cc2)c1	i	i	i	nt	i	i
N#C/C(=C\c1ccc2c(c1)OCCO2)C(=O)NC1CCCCC1	i	i	i	i	i	i
COc1ccccc1N1CCN(C2CCN(C(=O)c3cccs3)CC2)CC1	58	i	i	nt	i	i
CCc1ccc(Nc2nnc(SCC(=O)Nc3cccnc3Cl)s2)cc1	i	i	i	i	i	i
O=C(Oc1ccc(NC2=C(Cl)C(=O)c3ccccc3C2=O)cc1)c1ccc([N+](=O)[O-])cc1	70.3	i	92.2	nt	i	i
C#CCOCCOCCOCCNc1nc(N2CCN(C(=O)[C@H]([C@@H](C)CC)n3cc([C@@H](N)CO)nn3)CC2)nc(N2CCN(C(=O)[C@H](Cc3ccc(O)cc3)n3cc([C@@H](N)CC(C)C)nn3)CC2)n1	63	i	i	i	i	i
CCN(C(=O)Cn1nc(C(=O)O)c2ccccc2c1=O)C1CCCCC1	i	i	i	i	i	i
CCNC(=O)c1cc2c(=O)n3cccc(C)c3nc2n(Cc2ccc(C)cc2)c1=N	i	i	i	i	71	i
CC(C)[C@H](NC(=O)NCCC1=CCCCC1)C(=O)O	94	nt	i	i	i	i
C/C=C/C=C/C(=O)N1CC2(CC(c3cccc(NC(=O)/C=C/C)c3)=NO2)C[C@@H]1C(N)=O (some centres undefined)	i	nt	i	i	i	i
O=C(CSc1nc2ncc(Cl)cc2[nH]1)NCC(=O)Nc1ccc(F)c(F)c1F	i	nt	i	i	61	i
CC1=NN(c2ccccc2)C(=O)C1(C)C	i	i	i	nt	i	i
COc1cccc(C(=O)Nc2ccc(NC(C)=O)cc2)c1	i	i	i	i	i	i
Cc1c(Br)c(=O)oc2c(Br)c(O)c(O)cc12	i	i	64.5	i	i	i
N#C/C(=C\c1cn(-c2ccccc2)nc1-c1cc2ccccc2o1)c1nc2ccccc2[nH]1	i	i	59.4	i	i	i
O=C(Nc1ccc(OC(F)F)cc1)c1ncc(Cl)c(Cl)c1Cl	i	i	i	nt	i	98
CNc1nc(-c2ccccc2)cc(C(F)(F)F)c1C#N	i	i	i	nt	68	i
Cc1ccc2nc3c(cc(C(=O)NCC4CCCO4)n3C)c(=O)n2c1 (centres undefined)	i	i	i	nt	i	i
SMILES	Mcl1 Bid PPI	Bim-Mcl-1	Mcl1-Noxa inh	Pf gamet viab	Hck Nef HTS	14-3-3 Bad PPI
COc1ccc(C(=O)/C=C(\N)C(F)(F)F)c(O)c1	i	i	69.0	nt	i	i
CCOc1ccc(C2CC(=O)N(Nc3ccc([N+](=O)[O-])cc3[N+](=O)[O-])C2=O)cc1 (centres undefined)	i	nt	54.3	i	i	i
COc1ccc(NC(C)C(=O)Nc2cc(C(F)(F)F)ccc2N2CCOCC2)c(OC)c1 (centres undefined)	i	i	i	i	i	i
c1ccc(-c2ccc(-c3nccc4ccccc34)[nH]2)cc1	i	nt	i	nt	56.9	i
O=C(CSc1ccsc1[N+](=O)[O-])N1CCN(c2ccccc2)CC1	i	i	65	i	i	i
CCOc1cc(/C=N/NC(=O)C(=O)NCC2CCCO2)ccc1OCC(=O)N1CCOCC1 (centres undefined)	i	nt	i	i	i	i
O=C(c1cnn(C(=O)c2ccccc2)c1)c1ccccc1O	i	i	i	nt	62	i
O=C(CN1CCCCCC1)NCCc1ccc(F)cc1	i	i	i	i	i	74.9
CC(C)NC(=O)C1(c2ccccc2)CCOCC1	i	i	i	nt	i	i
O=C(/C=C/c1ccco1)NC1=NCCS1	i	i	i	nt	i	i
Cc1cc(=O)oc2cc(OCC(=O)OCC(=O)Nc3ccc4ccccc4c3)ccc12	i	i	i	nt	i	i
CN(C)c1ccc(/C=C2\N=C(c3ccc(Cl)c([N+](=O)[O-])c3)NC2=O)cc1	i	i	73	i	i	i
